Assay outcomes deposited in PubChem by several laboratories.
Candida biofilm – kills Candida albicans biofilms; C. albicans biofilm + clotrimazole, Alamar Blue; AID 834; inhibition, % at 6 µM; 85,000 tested, 0.14% active;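 active means inhibition above 20%; inactive means inhibition below 20%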;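 further: preformed 24 hr biofilms exposed to compound for 48 hr; 0% = biofilm without compound and 100% = blank killed by clotrimazole plus chlorhexidine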
FXIIa inh mix – blocks human factor XIIa in pooled compound mixtures | P00748 | purified FXIIa, fluorogenic substrate | inhibition, % at 5 µM | 62,000 tested, 0.2% active | AID 684;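 further: 0% = enzyme without compound and 100% = no enzyme blank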
HePTP inh – human HePTP phosphatase inhibition; 110,000 tested, 0.64% active; P35236; recombinant HePTP phosphatase activity, OD absorbance; inhibition, % at 20 µM; in the data active means inhibition above about 50%;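 further: plate controls were vehicle for no effect and reference inhibitor for full effect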
FXIa mix inh – inhibitors of human coagulation factor XIa, pooled mixtures. P03951. purified FXIa, fluorogenic substrate. inhibition, % at 5 µM. 62,000 tested, 0.19% active. AID 680;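 further: each value is inhibition by a whole ten-compound pool holding the compound; 0% = enzyme with no mixture and 100% = wells lacking enzyme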
D1 allo mod – allosteric modulators of human D1 dopamine receptor; B-score at 10 µM; P21728; HEK293 D1, CRE-luciferase, dopamine EC30 potentiation; actives deviate in either direction; 58,000 tested, 5.9% active;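 active means luminescence count or its row- and column-corrected plate score outside the 99.7% band of the plate's sample wells, on either side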
Target sequence (P21728 whole entry, looked up): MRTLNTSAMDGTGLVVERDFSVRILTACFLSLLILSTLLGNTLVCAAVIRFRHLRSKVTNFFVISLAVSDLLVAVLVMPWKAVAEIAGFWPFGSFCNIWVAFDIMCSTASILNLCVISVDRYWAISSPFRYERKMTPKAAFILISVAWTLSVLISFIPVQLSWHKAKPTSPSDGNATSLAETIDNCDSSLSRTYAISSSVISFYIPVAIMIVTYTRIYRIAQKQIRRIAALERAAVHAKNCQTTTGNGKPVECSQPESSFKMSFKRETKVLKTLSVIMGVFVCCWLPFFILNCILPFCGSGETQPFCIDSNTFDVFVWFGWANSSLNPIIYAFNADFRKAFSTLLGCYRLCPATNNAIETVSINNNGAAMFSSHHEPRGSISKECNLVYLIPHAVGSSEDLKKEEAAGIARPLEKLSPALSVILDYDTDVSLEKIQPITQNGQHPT
TNAP act DEA – human TNAP activation, intermediate phosphate acceptor; P05186; purified TNAP, CDP-star luminescence, 100 mM DEA, 30 min; hits give high values; scale: 0 levamisole-inhibited, 1 vehicle-only enzyme; activation factor at 20 µM; 64,000 tested, under 10 active;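 active means activation factor of at least 2 at 20 µM, relative to controls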
D1 mod confirm – confirmation of human D1 dopamine receptor allosteric modulators; HEK293 D1 CRE-luciferase, dopamine EC30 potentiation; hits give high values; luminescence at 10 µM; 2,200 tested, 88% active; AID 642; shares compounds with D1 allo mod;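 active means luminescence in either of two replicates above the same-plate mean plus 3 SD of the low-dose dopamine control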
D1 ag no DA – secondary test of D1 modulators: activity without dopamine; shares compounds with D1 allo mod; HEK293 D1 CRE-luciferase, luminescence, no dopamine; hits give high values; luminescence at 10 µM; 1,900 tested, 0.8% active; in the data active means luminescence above about 3900
Isoprot counter – alters isoproterenol CRE-luciferase response in HEK293 cells | AID 647 | 2,200 tested, 63% active | HEK293 D1 CRE-luciferase, isoproterenol EC30 counter-screen; hits give high values | shares compounds with D1 allo mod | luminescence at 10 µM;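 active means luminescence in either replicate above plate mean of wells with a partly effective reference agonist dose plus 3 SD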;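 further: isoproterenol raises cAMP through native beta-adrenoceptor Gs so signal bypasses D1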
Active calls of the source: *; nt = no result given. Shown is part of a subset that was picked to be rich in hits. Unless noted, no stated cut-off is given here; in the data, active means inhibition above about 20% (passing the limit was not always enough); inactive means the rest.

SMILES	Candida biofilm	FXIIa inh mix	HePTP inh	FXIa mix inh	D1 allo mod	TNAP act DEA	D1 mod confirm	D1 ag no DA	Isoprot counter
COc1ccc2c(c1)C(=O)N(c1ccccc1OC)C(=O)C2(C)C	0	4	8	8	6.9*	0.9	11528*	1476	3236
COC(=O)c1cc(NC(=O)CSc2nc(C)cc(=O)[nH]2)cc(C(=O)OC)c1	3	9	8	9	2.9*	1	6652*	1452	2420
CCOC(=O)c1ccc2nc(NC(=O)C(C)C)sc2c1	6	5	8	5	5.4*	0.9	7532	1532	2448
CCc1ccc2[nH]c(=O)c(CN(Cc3nnnn3C3CCCC3)C3CCCCC3)cc2c1	7	5	3	7	2.5*	0.9	8428*	1592	2772
CC(=O)Nc1ccc(OC(=O)c2ccco2)cc1	7	nt	nt	nt	nt	nt	nt	nt	nt
CC1C=Cc2ccccc2N1C(=O)c1ccccc1 (stereo unspecified)	-2	-14	0	0	4*	0.9	9976*	1476	2980
CCOC(=O)c1ccccc1NC(=O)c1cccc(N(C)C)c1	nt	nt	-2	nt	nt	nt	nt	nt	nt
CCOc1ccccc1C1CC(=O)NC2=C1C(=O)CC(C)(C)C2 (stereo unspecified)	10	6	0	4	3.3*	1	5416	1524	3236
CCC(=O)Nc1nc2c(OC)ccc(OC)c2s1	-1	11	-8	-2	2.9*	0.9	8516*	1464	2988
CC(=O)Nc1nc(CC(C)C)cc(-c2ccco2)c1C#N	9	4	11	0	9.7*	0.8	15584*	nt	3304*
Cc1ccc(CNc2nc3ccccc3n3nnnc23)cc1	8	2	8	1	3.4*	0.9	15516*	1588	3060
Cc1cccc(C)c1NC(=O)c1ccc(N(C)S(=O)(=O)c2ccccc2)cc1	nt	nt	-1	nt	nt	nt	nt	nt	nt
O=C1NN(c2ccccc2)C(=O)/C1=C/c1ccc(-c2ccccc2[N+](=O)[O-])o1	nt	nt	23	nt	nt	nt	nt	nt	nt
c1ccc(Cc2nnc3sc(-c4ccc5c(c4)OCCO5)nn23)cc1	7	6	6	3	6.9*	0.9	12856*	1704	4732*
Cc1cc(C)n(-c2nc(NCc3cccnc3)c3c4c(sc3n2)COC(C)(C)C4)n1	7	11	0	2	3*	1	14976*	1540	5200*
CCCc1nc2oc3c(OC)ncnc3c2c2c1COC(C)(C)C2	5	nt	nt	nt	nt	nt	nt	nt	nt
CC(=O)Oc1ccc(C(=O)Nc2cccc(C(=O)O)c2C)cc1	nt	nt	-2	nt	nt	nt	nt	nt	nt
NNC(=O)c1cc(=O)[nH]c2ccccc12	nt	nt	-3	nt	nt	nt	nt	nt	nt
CCOc1ccc(S(=O)(=O)NCc2ccc(OC)cc2)c2cccnc12	2	nt	nt	nt	nt	nt	nt	nt	nt
c1ccc(Cc2nnc3sc(-c4cccs4)nn23)cc1	5	4	10	7	11*	0.9	20672*	1736	4516*
COc1cc(C2C3=C(CC(C)(C)CC3=O)OC3=C2C(=O)CC(C)(C)C3)ccc1OCC(=O)O	nt	nt	-12	nt	nt	nt	nt	nt	nt
Cn1cccc1Cc1nnc(SCC(=O)NC2CCCCC2)n1CCc1ccccc1	2	5	-6	3	1.5*	1	5188	1520	2144
CC(=O)Nc1ccc(-n2c(C)cc(/C=C3\C(=O)NC(=O)N(c4ccc(C)cc4)C3=O)c2C)cc1	nt	nt	-2	nt	nt	nt	nt	nt	nt
CCOc1ccccc1N1CCN(C(=O)c2ccc([N+](=O)[O-])cc2)CC1	nt	nt	-23	nt	nt	nt	nt	nt	nt
CCOC(=O)c1cc(CC)sc1NC(=O)COC	4	2	9	6	12*	1	17728*	1632	4120*
COc1ccc(CN2CCN(S(=O)(=O)c3ccccc3)CC2)c(OC)c1	3	5	9	-4	4.4*	0.9	6876*	1608	3612
FC(F)(F)c1cc(-c2ccco2)nc(NCc2ccco2)n1	nt	-14	9	5	15*	0.9	10384*	1612	3632*
CCOC(=O)c1ccc(-n2c(C)nc3c(cnn3-c3ccccc3Cl)c2=O)cc1	4	nt	nt	nt	nt	nt	nt	nt	nt
